Test results reported in PubChem BioAssay (EPA / NIEHS).
More than one record can exist for a structure, and the calls need not agree. The source made the active and inactive calls. The calls were made as follows: active = hit-call score of the fitted dose curve at least 0.9, where 1 is the maximum; inactive = score below 0.9.

read-out: Plasminogen activator inhibitor-1 (PAI1), SERPINE1 (gene 5054); test: BSK_BE3C_PAI1: BioMAP Diversity Plus: BE3C Assay for Plasminogen activator inhibitor-1 (PAI1) Biomarker Activity (AID 2283037); conditions: primary human bronchial epithelial cells; actives raise or lower the signal
Procedure: BSK_BE3C is a cell-based, multiplexed-readout assay that uses bronchial epithelial cell, a human lung primary cell, with measurements taken at 24 hours after chemical dosing in a 96-well plate.BSK_BE3C_PAI1 is an assay component measured in the BSK_BE3C assay. It measures PAI-1 antibody related to regulation of gene expression using ELISA technology.Data from the assay component BSK_BE3C_PAI1 was analyzed into 1 assay endpoint. This assay endpoint, BSK_BE3C_PAI1, was analyzed with bidirectional fitting relative to DMSO as the negative control and baseline of activity. Using a type of binding reporter, gain or loss-of-signal activity can be used to understand changes in the signaling as they relate to the gene SERPINE1. Furthermore, this assay endpoint can be referred to as a primary readout, because this assay has produced multiple assay endpoints where this one serves a signaling function. To generalize the intended target to other relatable targets, this assay endpoint is annotated to the cytokine intended target family, where the subfamily is plasmogen activator inhibitor.
The levels of cell surface (or secreted, indicated by the prefix "s") biomarker endpoints were measured by ELISA. Overt cytotoxicity to cells in confluent adherent cultures (all systems other than the BT system) was assessed by measuring total protein levels using sulforhodamine B (SRB) staining in parallel cultures at the time of biomarker measurements, indicated as SRB endpoints. For proliferation assays for adherent cell types, individual cell types are cultured at sub-confluence and relative cell numbers quantified by SRB staining at time points optimized for each system (48 h: 3C and CASM3C systems; 72 h: BT and HDF3CGF systems; 96 h: SAg system). SRB was performed by staining cells with 0.1% SRB after fixation with 10% TCA and reading wells at 560 nm.Viability and proliferation of PBMC (T cells) was quantified by Alamar Blue reduction for the SAg and BT systems. For PBMC viability (referred to as PBMC Cytotoxicity within the assay endpoint names), cells were plated (75,000/well in a 96-well plate) and then chemical samples added for 1 h before addition of activators, SEB and TSST-1 (20 ng/mL final concentration each). Cells were incubated for 90 h. Then, Alamar Blue (20 uL/well) (Invitrogen, Cat DAL1100) was added for 6 h, and the plates were read with a fluorescence microplate reader at 546/580 nm (excitation/emission). For PBMC proliferation, cells were plated and activated as above but incubated for only 16 h prior to addition of Alamar Blue. Plates were read after 6 h.

outcome, inactive:
Cc1cc(CCC(=O)OCCOCCOCCOC(=O)CCc2cc(C)c(O)c(C(C)(C)C)c2)cc(C(C)(C)C)c1O
CC=Cc1ccc(OCC)c(O)c1
C=C(C)[C@H]1CC=C(C)C(=O)C1
CN(C)C(=O)Nc1ccc(Oc2ccc(Cl)cc2)cc1
C=C(C)C(=O)OCC(CC)(COC(=O)C(=C)C)COC(=O)C(=C)C
CCOC(=O)C(C#N)=C(c1ccccc1)c1ccccc1
C=C(C)C(=O)OCCOCCOCCOC(=O)C(=C)C
CN(c1nccc(=O)[nH]1)C1CCN(c2nc3ccccc3n2Cc2ccc(F)cc2)CC1
C[C@@H]1CCN(C(=O)[C@H](CCCN=C(N)N)NS(=O)(=O)c2cccc3c2NC[C@H](C)C3)[C@@H](C(=O)O)C1
CS(=O)(=O)c1ccc(C2=C(c3ccccc3)C(=O)OC2)cc1
CCCCOC(=O)CCCCCCCC(=O)OCCCC
O=C1c2ccccc2C(=O)c2c(O)ccc(O)c21
CSCCC=O
CC1(C)C2=CCCC(C)(C)[C@]23CC[C@H]1C3
O=CN1CCOCC1
CCCCCCCCCCCCCCCC(=O)OC/C=C(C)/C=C/C=C(C)/C=C/C1=C(C)CCCC1(C)C
CCCCCCC(CO)CCCC (stereo not given)
C=CC(C)(O)CCC=C(C)C (stereo not given)
O=C(Nc1ccc2c(O)c(N=Nc3ccc(N=Nc4ccc(S(=O)(=O)O)cc4)cc3)c(S(=O)(=O)O)cc2c1)c1ccccc1
CC(C)(N=C=O)c1cccc(C(C)(C)N=C=O)c1
CCCCCC(C=O)=Cc1ccccc1
CC(=O)c1c(C)c([N+](=O)[O-])c(C(C)(C)C)c([N+](=O)[O-])c1C
c1ccc2cc(Nc3ccc(Nc4ccc5ccccc5c4)cc3)ccc2c1
COc1ccc(CCN2CCC(Nc3nc4ccccc4n3Cc3ccc(F)cc3)CC2)cc1
O=C1OC2(c3ccccc31)c1ccc(O)c(Br)c1Oc1c2ccc(O)c1Br
CC1(C)CCC[C@]2(C)[C@H]3CCO[C@]3(C)CC[C@@H]12
O=C1OC[C@H](Cc2cccc(O)c2)[C@H]1Cc1cccc(O)c1
CCN(CC)C(=O)N(CC)CC
CC(=O)Nc1ccc(C(=O)CCl)cc1
CC(CN=Cc1ccccc1O)N=Cc1ccccc1O (stereo not given)
CC(C=O)Cc1ccc(C(C)(C)C)cc1 (stereo not given)
COc1ccc(OC)c(N=Nc2c(O)ccc3ccccc23)c1
C1=CC2C3C=CC(C3)C2C1 (stereo not given)

AC50, active:
Clc1cc(Cl)c(-c2c(Cl)c(Cl)cc(Cl)c2Cl)cc1Cl 10 µM
CC(=O)C1(C)CC2=C(CCCC2(C)C)CC1C (stereo not given) 20 µM
c1ccc(CCc2ccccc2)cc1 29.3 µM
CCC(C)c1cc([N+](=O)[O-])cc([N+](=O)[O-])c1OC(=O)OC(C)C (stereo not given) 20 µM
CCCCN(CCCC)C(=O)N(CCCC)CCCC 9.25 µM
CC1(C)CCC[C@]2(C)[C@H]3CCO[C@]3(C)CC[C@@H]12 36.4 µM
Oc1c(Cl)cc(Cl)c(Cl)c1Cc1c(O)c(Cl)cc(Cl)c1Cl 3.97 µM
